# Data from PMC7862700, “An all-to-all approach to the identification of sequence-specific readers for epigenetic DNA modifications on cytosine”.
# Tests used:
# Test in all cases: DAPPL (digital affinity profiling via proximity ligation, sequencing); 10 mM Tris-HCl pH 7.5, 50 mM NaCl, 1 mM DTT, 4% glycerol, room temperature, 30 min; GST-TFs on glutathione beads, 16-mer random dsDNA library, 0.1% formaldehyde crosslink after washing; high values mean tight binding
# FLI1 = molecular target: T1, FLI1 (Homo sapiens, UniProt Q01543 1-452); settings: protein: recombinant; tags: N-terminal GST; dsDNA, one strand shown
# T1 sequence: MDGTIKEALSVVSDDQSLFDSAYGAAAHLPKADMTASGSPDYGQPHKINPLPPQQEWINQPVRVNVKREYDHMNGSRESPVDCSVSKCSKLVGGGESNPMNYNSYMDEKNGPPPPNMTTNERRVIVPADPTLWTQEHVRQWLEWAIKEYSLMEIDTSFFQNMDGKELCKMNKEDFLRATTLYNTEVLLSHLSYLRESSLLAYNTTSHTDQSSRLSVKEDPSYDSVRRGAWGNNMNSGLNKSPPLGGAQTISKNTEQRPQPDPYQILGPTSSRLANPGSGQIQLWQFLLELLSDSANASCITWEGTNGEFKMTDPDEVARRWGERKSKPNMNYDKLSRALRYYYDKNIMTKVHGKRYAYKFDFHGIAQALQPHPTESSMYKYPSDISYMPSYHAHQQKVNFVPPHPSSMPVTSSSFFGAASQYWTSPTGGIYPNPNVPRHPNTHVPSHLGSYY
# In short: (§1)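 The binding signal reported is, for every hexamer, its read frequency for a factor over its read frequency for the tag-only sample. Reads came from pools of yeast-expressed, GST-fused human transcription factors on glutathione beads, barcoded with DNA and mixed with that sample, which were incubated with 200 nmole of a random double-stranded 16-mer DNA library in Tris/NaCl/DTT/glycerol buffer at room temperature for 30 min. After washing, the pools were crosslinked with 0.1% formaldehyde, proximity-ligated with BsaI/T4 ligase for 1 h at 37 °C, PCR-amplified and sequenced on an Illumina NextSeq500.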
# ELK1 = molecular target: T2, ELK1 (Homo sapiens, UniProt P19419 1-428); settings: protein: recombinant; tags: N-terminal GST; dsDNA, one strand shown
# T2 sequence: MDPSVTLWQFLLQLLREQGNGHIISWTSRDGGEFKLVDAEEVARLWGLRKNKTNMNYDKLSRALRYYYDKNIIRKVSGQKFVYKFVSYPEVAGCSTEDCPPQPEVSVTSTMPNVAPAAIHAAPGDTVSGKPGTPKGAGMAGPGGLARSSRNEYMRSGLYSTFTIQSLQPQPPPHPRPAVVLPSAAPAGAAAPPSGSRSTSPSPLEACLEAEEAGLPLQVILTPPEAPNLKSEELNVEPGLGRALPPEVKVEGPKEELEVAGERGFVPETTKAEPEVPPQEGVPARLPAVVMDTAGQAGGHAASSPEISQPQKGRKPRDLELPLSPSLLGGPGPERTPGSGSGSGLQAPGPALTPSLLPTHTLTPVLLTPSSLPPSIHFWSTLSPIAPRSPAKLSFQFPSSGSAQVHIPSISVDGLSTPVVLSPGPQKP
# In short: as §1
# GABPA = molecular target: T3, GABPA (Homo sapiens, UniProt Q06546 1-454); settings: protein: recombinant; tags: N-terminal GST; dsDNA, one strand shown
# T3 sequence: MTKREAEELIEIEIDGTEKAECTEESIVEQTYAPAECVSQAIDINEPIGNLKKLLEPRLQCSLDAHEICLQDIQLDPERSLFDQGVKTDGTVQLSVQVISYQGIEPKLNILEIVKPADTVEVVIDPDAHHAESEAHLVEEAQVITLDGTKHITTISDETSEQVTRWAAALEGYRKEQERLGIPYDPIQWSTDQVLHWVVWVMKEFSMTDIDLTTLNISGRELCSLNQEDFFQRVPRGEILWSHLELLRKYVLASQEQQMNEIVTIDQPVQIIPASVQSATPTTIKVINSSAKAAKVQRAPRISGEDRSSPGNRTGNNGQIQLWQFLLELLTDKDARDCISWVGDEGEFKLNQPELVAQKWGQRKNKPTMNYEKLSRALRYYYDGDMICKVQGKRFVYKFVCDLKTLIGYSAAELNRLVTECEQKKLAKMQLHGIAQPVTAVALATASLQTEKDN
# In short: as §1
# ELF1 = ELF1 (Homo sapiens, UniProt P32519 1-619); settings: protein: recombinant; tags: N-terminal GST; dsDNA, one strand shown
# In short: as §1
# EHF = molecular target: T4, EHF (Homo sapiens, UniProt Q9NZC4 1-300); settings: protein: recombinant; tags: N-terminal GST; dsDNA, one strand shown
# T4 sequence: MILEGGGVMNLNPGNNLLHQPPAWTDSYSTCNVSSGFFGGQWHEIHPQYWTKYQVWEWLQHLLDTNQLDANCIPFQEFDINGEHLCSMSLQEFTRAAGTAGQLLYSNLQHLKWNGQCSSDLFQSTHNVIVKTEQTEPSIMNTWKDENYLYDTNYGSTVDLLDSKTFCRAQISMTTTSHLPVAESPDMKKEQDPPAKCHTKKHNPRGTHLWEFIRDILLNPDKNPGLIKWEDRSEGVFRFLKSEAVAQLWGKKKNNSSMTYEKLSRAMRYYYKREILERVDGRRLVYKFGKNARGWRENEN
# In short: as §1
# SPIB = SPIB (Homo sapiens, UniProt Q01892 1-262); settings: protein: recombinant; tags: N-terminal GST; dsDNA, one strand shown
# In short: as §1
# ELK3 = molecular target: T5, ELK3 (Homo sapiens, UniProt P41970 1-407); settings: protein: recombinant; tags: N-terminal GST; dsDNA, one strand shown
# T5 sequence: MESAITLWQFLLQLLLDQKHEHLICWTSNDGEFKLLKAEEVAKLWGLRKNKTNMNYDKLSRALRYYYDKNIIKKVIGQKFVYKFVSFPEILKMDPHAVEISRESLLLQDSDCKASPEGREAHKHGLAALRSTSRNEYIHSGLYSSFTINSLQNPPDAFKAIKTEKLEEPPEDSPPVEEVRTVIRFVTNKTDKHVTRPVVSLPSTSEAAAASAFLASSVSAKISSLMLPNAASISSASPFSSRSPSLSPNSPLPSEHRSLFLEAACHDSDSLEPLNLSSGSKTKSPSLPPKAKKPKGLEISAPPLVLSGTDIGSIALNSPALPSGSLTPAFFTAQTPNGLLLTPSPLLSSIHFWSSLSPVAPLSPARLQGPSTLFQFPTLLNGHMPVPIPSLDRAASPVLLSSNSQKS
# In short: as §1
# FEV = molecular target: T6, FEV (Homo sapiens, UniProt Q99581 1-238); settings: protein: recombinant; tags: N-terminal GST; dsDNA, one strand shown
# T6 sequence: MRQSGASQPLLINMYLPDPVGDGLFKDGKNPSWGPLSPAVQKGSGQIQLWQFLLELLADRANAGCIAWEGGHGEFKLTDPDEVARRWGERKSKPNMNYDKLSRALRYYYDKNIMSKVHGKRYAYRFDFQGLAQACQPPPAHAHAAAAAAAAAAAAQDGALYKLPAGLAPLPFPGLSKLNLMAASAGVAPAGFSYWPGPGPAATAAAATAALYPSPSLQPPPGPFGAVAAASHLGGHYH
# In short: as §1
# ETV5 = ETV5 (Homo sapiens, UniProt P41161 1-510); settings: protein: recombinant; tags: N-terminal GST; dsDNA, one strand shown
# In short: as §1
# HSF1 = HSF1 (Homo sapiens, UniProt Q00613 1-529); settings: protein: recombinant; tags: N-terminal GST; chain copies: 3; dsDNA, one strand shown
# In short: as §1
# SPIC = molecular target: T7, SPIC (Homo sapiens, UniProt Q8N5J4 1-248); settings: protein: recombinant; tags: N-terminal GST; dsDNA, one strand shown
# T7 sequence: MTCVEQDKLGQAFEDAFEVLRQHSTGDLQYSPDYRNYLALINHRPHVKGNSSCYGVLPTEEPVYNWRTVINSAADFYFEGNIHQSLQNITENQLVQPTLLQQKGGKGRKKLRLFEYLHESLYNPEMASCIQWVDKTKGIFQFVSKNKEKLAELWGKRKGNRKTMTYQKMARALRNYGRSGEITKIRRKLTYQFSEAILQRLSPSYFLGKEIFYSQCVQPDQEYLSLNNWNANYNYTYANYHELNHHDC
# In short: as §1
# ELF4 = ELF4 (Homo sapiens, UniProt Q99607 1-663); settings: protein: recombinant; tags: N-terminal GST; dsDNA, one strand shown
# In short: as §1
# ELK4 = molecular target: T8, ELK4 (Homo sapiens, UniProt P28324-2 1-405); settings: protein: recombinant; tags: N-terminal GST; dsDNA, one strand shown
# T8 sequence: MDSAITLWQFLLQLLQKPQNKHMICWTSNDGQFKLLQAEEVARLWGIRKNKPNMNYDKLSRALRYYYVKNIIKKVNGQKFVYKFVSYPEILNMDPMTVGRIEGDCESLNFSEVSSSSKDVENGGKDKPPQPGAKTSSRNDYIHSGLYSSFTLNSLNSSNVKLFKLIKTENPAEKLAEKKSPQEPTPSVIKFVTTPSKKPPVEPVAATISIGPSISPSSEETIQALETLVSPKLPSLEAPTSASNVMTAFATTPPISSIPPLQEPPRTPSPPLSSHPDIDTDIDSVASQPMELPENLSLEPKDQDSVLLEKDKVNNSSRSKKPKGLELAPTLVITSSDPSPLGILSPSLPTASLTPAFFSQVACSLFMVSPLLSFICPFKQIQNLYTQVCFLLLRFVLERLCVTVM
# In short: as §1
# ETV2 = molecular target: T9, ETV2 (Homo sapiens, UniProt O00321 1-342); settings: protein: recombinant; tags: N-terminal GST; dsDNA, one strand shown
# T9 sequence: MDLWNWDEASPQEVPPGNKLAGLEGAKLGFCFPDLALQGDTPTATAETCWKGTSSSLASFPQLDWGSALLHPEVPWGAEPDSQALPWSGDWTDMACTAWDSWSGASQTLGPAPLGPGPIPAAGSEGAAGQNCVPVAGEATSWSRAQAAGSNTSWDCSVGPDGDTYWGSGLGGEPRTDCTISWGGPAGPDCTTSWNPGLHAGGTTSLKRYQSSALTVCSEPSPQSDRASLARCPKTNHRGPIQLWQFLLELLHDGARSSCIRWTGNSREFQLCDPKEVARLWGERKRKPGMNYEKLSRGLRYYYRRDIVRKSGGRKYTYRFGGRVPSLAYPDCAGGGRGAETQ
# In short: as §1
# ELF3 = molecular target: T10, ELF3 (Homo sapiens, UniProt P78545 1-371); settings: protein: recombinant; tags: N-terminal GST; dsDNA, one strand shown
# T10 sequence: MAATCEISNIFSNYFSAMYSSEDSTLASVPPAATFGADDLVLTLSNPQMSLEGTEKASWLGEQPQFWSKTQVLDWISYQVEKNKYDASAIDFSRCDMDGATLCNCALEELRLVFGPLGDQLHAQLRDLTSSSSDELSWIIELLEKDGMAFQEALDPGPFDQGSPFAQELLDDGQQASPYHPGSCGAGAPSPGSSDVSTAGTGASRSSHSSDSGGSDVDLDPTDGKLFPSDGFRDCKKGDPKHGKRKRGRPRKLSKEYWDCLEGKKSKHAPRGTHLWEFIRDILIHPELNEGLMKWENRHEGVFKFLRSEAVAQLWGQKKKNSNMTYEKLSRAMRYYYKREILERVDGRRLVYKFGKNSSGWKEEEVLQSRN
# In short: as §1
# CRX = CRX (Homo sapiens, UniProt O43186 1-299); settings: protein: recombinant; tags: N-terminal GST; dsDNA, one strand shown
# In short: as §1
# ETV1 = ETV1 (Homo sapiens, UniProt P50549 1-477); settings: protein: recombinant; tags: N-terminal GST; dsDNA, one strand shown
# In short: as §1
# SPIB, sequence (Q01892 whole entry): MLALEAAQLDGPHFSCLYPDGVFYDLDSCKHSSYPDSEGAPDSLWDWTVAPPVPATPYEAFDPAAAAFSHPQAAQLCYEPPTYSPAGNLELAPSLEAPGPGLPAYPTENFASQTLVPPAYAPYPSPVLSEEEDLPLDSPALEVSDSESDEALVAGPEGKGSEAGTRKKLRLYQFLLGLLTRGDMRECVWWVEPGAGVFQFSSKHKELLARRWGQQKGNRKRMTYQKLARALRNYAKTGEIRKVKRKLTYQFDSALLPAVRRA
# ELF4, sequence (Q99607 whole entry): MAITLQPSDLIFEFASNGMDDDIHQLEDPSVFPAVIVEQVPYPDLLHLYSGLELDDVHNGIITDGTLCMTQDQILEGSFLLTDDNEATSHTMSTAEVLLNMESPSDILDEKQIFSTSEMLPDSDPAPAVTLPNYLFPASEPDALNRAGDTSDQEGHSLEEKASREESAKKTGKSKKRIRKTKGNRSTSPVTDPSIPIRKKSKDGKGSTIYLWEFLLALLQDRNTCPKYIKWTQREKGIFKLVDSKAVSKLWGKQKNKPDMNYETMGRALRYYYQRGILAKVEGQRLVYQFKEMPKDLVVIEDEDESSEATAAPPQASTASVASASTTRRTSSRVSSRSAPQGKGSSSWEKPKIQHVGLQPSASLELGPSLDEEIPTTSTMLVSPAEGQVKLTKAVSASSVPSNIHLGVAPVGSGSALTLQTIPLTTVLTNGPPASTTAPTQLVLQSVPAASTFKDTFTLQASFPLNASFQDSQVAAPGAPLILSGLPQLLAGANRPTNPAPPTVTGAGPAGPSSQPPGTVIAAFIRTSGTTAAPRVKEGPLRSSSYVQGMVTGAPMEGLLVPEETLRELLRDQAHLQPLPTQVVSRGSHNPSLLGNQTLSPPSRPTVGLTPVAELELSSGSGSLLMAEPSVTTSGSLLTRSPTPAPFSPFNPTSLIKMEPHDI
# ELF1, sequence (P32519 whole entry): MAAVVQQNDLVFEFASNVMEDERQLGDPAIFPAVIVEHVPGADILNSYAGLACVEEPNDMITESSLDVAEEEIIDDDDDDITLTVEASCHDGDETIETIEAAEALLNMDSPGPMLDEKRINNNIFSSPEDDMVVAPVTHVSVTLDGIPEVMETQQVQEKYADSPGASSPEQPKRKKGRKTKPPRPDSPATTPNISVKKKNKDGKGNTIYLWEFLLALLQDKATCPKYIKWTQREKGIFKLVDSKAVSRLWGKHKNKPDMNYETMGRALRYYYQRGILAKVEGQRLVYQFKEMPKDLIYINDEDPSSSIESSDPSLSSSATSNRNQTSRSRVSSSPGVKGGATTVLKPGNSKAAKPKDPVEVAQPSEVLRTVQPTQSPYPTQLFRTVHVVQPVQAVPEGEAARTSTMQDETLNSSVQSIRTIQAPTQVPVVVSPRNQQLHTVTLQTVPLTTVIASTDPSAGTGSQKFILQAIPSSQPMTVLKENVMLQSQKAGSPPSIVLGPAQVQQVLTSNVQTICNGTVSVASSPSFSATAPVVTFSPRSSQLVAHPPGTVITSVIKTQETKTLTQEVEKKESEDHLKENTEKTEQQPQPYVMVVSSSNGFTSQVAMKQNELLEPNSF
# ETV1, sequence (P50549 whole entry): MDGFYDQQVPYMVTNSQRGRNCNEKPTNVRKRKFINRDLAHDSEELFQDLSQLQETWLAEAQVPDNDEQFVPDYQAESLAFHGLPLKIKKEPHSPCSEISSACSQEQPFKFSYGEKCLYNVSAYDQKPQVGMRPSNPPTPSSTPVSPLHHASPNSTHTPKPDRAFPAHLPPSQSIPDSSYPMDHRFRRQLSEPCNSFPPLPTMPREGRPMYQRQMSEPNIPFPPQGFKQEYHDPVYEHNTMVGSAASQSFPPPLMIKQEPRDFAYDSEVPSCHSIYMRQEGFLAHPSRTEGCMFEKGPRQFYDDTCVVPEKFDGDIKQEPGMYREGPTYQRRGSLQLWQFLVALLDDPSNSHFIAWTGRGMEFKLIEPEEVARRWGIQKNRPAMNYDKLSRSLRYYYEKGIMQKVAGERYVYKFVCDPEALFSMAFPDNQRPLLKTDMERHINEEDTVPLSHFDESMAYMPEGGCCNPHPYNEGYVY
# ETV5, sequence (P41161 whole entry): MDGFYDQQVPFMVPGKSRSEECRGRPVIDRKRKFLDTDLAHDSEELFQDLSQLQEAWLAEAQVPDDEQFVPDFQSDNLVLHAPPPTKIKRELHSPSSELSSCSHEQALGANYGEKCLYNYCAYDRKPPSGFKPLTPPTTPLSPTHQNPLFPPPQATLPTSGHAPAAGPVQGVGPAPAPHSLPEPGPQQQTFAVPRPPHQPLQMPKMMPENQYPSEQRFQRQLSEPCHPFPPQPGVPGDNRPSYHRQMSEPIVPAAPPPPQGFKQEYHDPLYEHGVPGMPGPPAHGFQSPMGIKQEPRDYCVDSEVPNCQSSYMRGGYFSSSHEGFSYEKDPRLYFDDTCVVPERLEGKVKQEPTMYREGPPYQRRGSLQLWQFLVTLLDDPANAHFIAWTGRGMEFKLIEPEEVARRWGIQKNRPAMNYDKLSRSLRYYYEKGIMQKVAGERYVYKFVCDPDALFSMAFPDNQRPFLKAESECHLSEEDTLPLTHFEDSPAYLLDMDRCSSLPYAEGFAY
# CRX, sequence (O43186 whole entry): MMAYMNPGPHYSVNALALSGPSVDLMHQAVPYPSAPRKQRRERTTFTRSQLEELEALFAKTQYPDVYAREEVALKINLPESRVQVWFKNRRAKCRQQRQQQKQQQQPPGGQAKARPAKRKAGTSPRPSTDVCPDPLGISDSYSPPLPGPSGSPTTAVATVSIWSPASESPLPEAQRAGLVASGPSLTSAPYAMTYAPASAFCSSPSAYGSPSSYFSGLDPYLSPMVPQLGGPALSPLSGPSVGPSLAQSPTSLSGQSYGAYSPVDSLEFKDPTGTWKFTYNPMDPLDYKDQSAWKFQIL
# HSF1, sequence (Q00613 whole entry): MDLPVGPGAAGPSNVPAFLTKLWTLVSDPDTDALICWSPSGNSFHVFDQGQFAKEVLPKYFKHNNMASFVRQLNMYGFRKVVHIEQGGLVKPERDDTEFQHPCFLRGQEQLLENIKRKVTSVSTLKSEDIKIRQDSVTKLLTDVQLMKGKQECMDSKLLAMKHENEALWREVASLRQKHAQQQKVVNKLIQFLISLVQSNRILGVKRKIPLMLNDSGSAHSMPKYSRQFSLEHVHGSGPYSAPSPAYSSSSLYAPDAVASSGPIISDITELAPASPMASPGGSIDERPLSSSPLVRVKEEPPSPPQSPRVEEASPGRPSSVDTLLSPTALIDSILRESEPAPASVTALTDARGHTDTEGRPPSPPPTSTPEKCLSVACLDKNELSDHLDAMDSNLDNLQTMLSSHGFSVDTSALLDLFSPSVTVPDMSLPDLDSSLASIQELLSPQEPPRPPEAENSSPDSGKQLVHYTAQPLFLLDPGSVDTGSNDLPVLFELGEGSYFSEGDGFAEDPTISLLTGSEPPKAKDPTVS
sequence,measurement,setting,value
CCGAAG,binding signal,FLI1,"1.12 fold enrichment (6-mer frequency, TF over GST control)"
same,binding signal,ELK1,"1.09 fold enrichment (6-mer frequency, TF over GST control)"
same,binding signal,GABPA,"1.12 fold enrichment (6-mer frequency, TF over GST control)"
same,binding signal,ELF1,"1 fold enrichment (6-mer frequency, TF over GST control)"
same,binding signal,EHF,"1.03 fold enrichment (6-mer frequency, TF over GST control)"
same,binding signal,SPIB,"1.04 fold enrichment (6-mer frequency, TF over GST control)"
same,binding signal,ELK3,"1.03 fold enrichment (6-mer frequency, TF over GST control)"
same,binding signal,FEV,"1.04 fold enrichment (6-mer frequency, TF over GST control)"
same,binding signal,ETV5,"1.02 fold enrichment (6-mer frequency, TF over GST control)"
same,binding signal,HSF1,"1.35 fold enrichment (6-mer frequency, TF over GST control)"
same,binding signal,SPIC,"1.23 fold enrichment (6-mer frequency, TF over GST control)"
same,binding signal,ELF4,"1.05 fold enrichment (6-mer frequency, TF over GST control)"
same,binding signal,ELK4,"1.2 fold enrichment (6-mer frequency, TF over GST control)"
same,binding signal,ETV2,"1.31 fold enrichment (6-mer frequency, TF over GST control)"
same,binding signal,ELF3,"1.02 fold enrichment (6-mer frequency, TF over GST control)"
same,binding signal,CRX,"1.11 fold enrichment (6-mer frequency, TF over GST control)"
same,binding signal,ETV1,"1.01 fold enrichment (6-mer frequency, TF over GST control)"
